Results from PubChem BioAssay (NCATS).
Values without a mark were called inactive. The rule behind the calls is not given here.

What follows are molecules tested on HIV-1 nucleocapsid protein NCp7 (binding to TG oligonucleotide) (assay: HIV Nucleocapsid (AID 346;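 note: potency is for inhibitors that block NC binding and lower polarization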)). Conditions: HIV-1 NC / fluorescein-TGTGTGTG probe, fluorescence polarization.
Summary of the method: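 Inhibition of nucleocapsid binding to single-stranded 5'-TGTGTGTG probe (10 nM) was measured by fluorescence polarization after 1 hr at room temperature with 100 nM protein under high-salt, zinc-containing, reducing conditions.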
Potency is the fitted concentration of half-maximal effect.

Question: For `COc1ccccc1CCn1c(=O)c(-c2cccc(F)c2)nc2cncnc21`, which Potency is on record?
Answer: > 20 µM

Question: Which Potency does the source give for `O=C(c1csnn1)N1CCC2(CC1)CCN(C(c1ccccc1)c1ccccc1)CC2` here?
Answer: > 20 µM

Question: How did the Potency turn out when `COCCn1c(=O)c(-c2cccs2)nc2cnc(N3CCN(C)CC3)nc21` was run?
Answer: > 20 µM

Question: For `CC(C)NC(=O)N1CC[C@@]2(CCCN(S(=O)(=O)c3ccccc3)C2)C1`, which Potency is on record?
Answer: > 20 µM

Question: `Clc1ccccc1-c1nccc(NCCN2CCOCC2)n1` was tested. Which Potency did it give?
Answer: > 20 µM

Question: `Cc1cnc(CNc2ccnc(-c3cccc(C#N)c3)n2)cn1` was tested. Which Potency did it give?
Answer: > 20 µM

Question: How did the Potency turn out when `COc1ccccc1-c1ccc2ncnc(N3CCOCC3)c2c1` was run?
Answer: > 20 µM

Question: For `COc1ccccc1CNc1ncnc2ccc(-c3cccc(NS(C)(=O)=O)c3)cc12`, which Potency is on record?
Answer: > 20 µM

Question: `COc1ccc2[nH]cc(CCNc3ncncc3-c3ccc4c(c3)OCO4)c2c1` was tested. Which Potency did it give?
Answer: > 20 µM

Question: For `c1ccc(-c2ccc(N3CC[C@@]4(CCCNC4)C3)cc2)cc1`, which Potency is on record?
Answer: > 20 µM

Question: With `COc1ccc(-c2nc3cnc(Oc4ccccc4)nc3n(C3CC3)c2=O)cc1` as the molecule, how does the Potency read?
Answer: > 20 µM

Question: `COc1ccccc1-c1nc(NCc2cccnc2)c2ccccc2n1` was tested. Which Potency did it give?
Answer: > 20 µM

Question: `CN(C)c1ccc(-c2cc(N(C)Cc3ccco3)ncn2)cc1` was tested. Which Potency did it give?
Answer: > 20 µM

Question: Which Potency does the source give for `COCC(=O)N1CCC[C@@]2(CCN(Cc3ccccc3OC)C2)C1` here?
Answer: > 20 µM

Question: With `Cc1cccc(CNc2ncncc2-c2ccccc2CN(C)C)c1` as the molecule, how does the Potency read?
Answer: > 20 µM

Question: With `c1ccc(CNc2ncncc2-c2ccc3c(c2)OCO3)cc1` as the molecule, how does the Potency read?
Answer: > 20 µM

Question: Which Potency does the source give for `COc1cccc(-c2cc(N(C)Cc3ccco3)ncn2)c1` here?
Answer: > 20 µM

Question: `O=C(Nc1cccc(F)c1)N1CC2(CCN(C(=O)c3csnn3)CC2)C1` was tested. Which Potency did it give?
Answer: > 20 µM

Question: `COCC(=O)N1CCC2(CCCN(c3cccc(-c4ccccc4)c3)C2)CC1` was tested. Which Potency did it give?
Answer: > 20 µM

Question: Which Potency does the source give for `COc1ccccc1CNc1ncnc2ccc(-c3c(C)noc3C)cc12` here?
Answer: > 20 µM

Question: How did the Potency turn out when `Cn1cccc1C(=O)N1CCC2(CCCN(c3ccccc3)C2)CC1` was run?
Answer: > 20 µM

Question: `O=C(Nc1cccc(F)c1)N1CC[C@@]2(CCCN(C(=O)c3cc(C(F)(F)F)cc(C(F)(F)F)c3)C2)C1` was tested. Which Potency did it give?
Answer: > 20 µM

Question: `COc1ccc(NC(=O)N2CC[C@@]3(CCCN(C(=O)c4cc(C(F)(F)F)cc(C(F)(F)F)c4)C3)C2)cc1` was tested. Which Potency did it give?
Answer: > 20 µM

Question: `Cc1cccc(CNc2nc(-c3ccc4c(c3)OCO4)nc3ccccc23)c1` was tested. Which Potency did it give?
Answer: > 20 µM

Question: `Cn1c(=O)c(-c2cccs2)nc2cnc(OCc3ccccc3)nc21` was tested. Which Potency did it give?
Answer: > 20 µM

Question: Which Potency does the source give for `CN1CCN(c2nc(-c3ccc(N(C)C)cc3)nc3ccccc23)CC1` here?
Answer: > 20 µM

Question: How did the Potency turn out when `COc1cccc(Cn2c(=O)c(-c3ccccc3)nc3cnc(N4CCNCC4)nc32)c1` was run?
Answer: > 20 µM

Question: With `Cc1cnc(CNc2ncncc2-c2ccccc2Cl)cn1` as the molecule, how does the Potency read?
Answer: > 20 µM

Question: How did the Potency turn out when `O=C(c1ccco1)N1CCC2(CCCN(C(c3ccccc3)c3ccccc3)C2)CC1` was run?
Answer: > 20 µM

Question: Which Potency does the source give for `CN(C)c1ncc2ncc(=O)n(C)c2n1` here?
Answer: > 20 µM

Question: Which Potency does the source give for `O=c1cnc2cnc(OCc3ccccc3)nc2n1Cc1ccc(F)cc1` here?
Answer: > 20 µM

Question: With `c1ccc2c(-n3ccnc3)nc(-c3ccoc3)nc2c1` as the molecule, how does the Potency read?
Answer: > 20 µM

Question: Which Potency does the source give for `Cc1nc2cnc(N3CCNCC3)nc2n(Cc2ccc(F)cc2)c1=O` here?
Answer: > 4 µM

Question: How did the Potency turn out when `COc1cccc(-c2cc(NCc3ccccc3)ncn2)c1` was run?
Answer: > 20 µM

Question: For `COc1ncc2nc(C)c(=O)n(Cc3ccc(F)cc3)c2n1`, which Potency is on record?
Answer: > 20 µM

Question: With `O=c1c(-c2ccc(F)c(F)c2)nc2cncnc2n1Cc1ccccc1Cl` as the molecule, how does the Potency read?
Answer: > 20 µM

Question: `Cn1c(=O)cnc2cnc(Oc3ccccc3)nc21` was tested. Which Potency did it give?
Answer: > 20 µM

Question: How did the Potency turn out when `COc1ncc2ncc(=O)n(CCC#N)c2n1` was run?
Answer: > 20 µM

Question: With `COCCn1c(=O)c(CCc2ccccc2)nc2cnc(N3CCNCC3)nc21` as the molecule, how does the Potency read?
Answer: > 20 µM

Question: With `CN1CCN(c2ncc3nc(-c4cc(F)cc(F)c4)c(=O)n(C4CC4)c3n2)CC1` as the molecule, how does the Potency read?
Answer: > 20 µM
